# Measured values from the antibiotic and cytotoxicity screens of Wong et al. (2023).
# About 3,300 (8.5%) of roughly 39,000 compounds were called active. For the sample, actives were picked, then their nearest neighbours and some compounds at random.
# Test system: HepG2
# Assay: cytotoxicity call (relative viability < 0.9)
# Conditions: 10 µM
row,Structure (SMILES),cytotoxicity call
1,CN(C)CCCNC(=O)C[C@H]1CC[C@H]2[C@@H](COc3ccc(NC(=O)c4ccc5c(c4)OCO5)cc3C(=O)N2C)O1,inactive
2,Cc1noc(C)c1NC(=O)Nc1ccc2c(c1)C(=O)N([C@@H](C)CO)C[C@@H](C)[C@H](CN(C)S(=O)(=O)c1ccccc1)OCCCC[C@@H](C)O2,inactive
3,C[C@H](CO)N1C[C@H](C)[C@@H](CN(C)S(=O)(=O)c2cccs2)Oc2ccc(NC(=O)Cn3cnnn3)cc2C1=O,inactive
4,Cc1ccc(S(=O)(=O)Nc2ccc3c(c2)C(=O)N([C@@H](C)CO)C[C@@H](C)[C@@H](CN(C)Cc2ccc(Cl)c(Cl)c2)OCCCC[C@@H](C)O3)cc1,active
5,CC(C)=CCC/C(C)=C/CC/C(C)=C/CCC(=O)OC/C=C(\C)CCC=C(C)C,inactive
6,O=C(C[C@H]1CC[C@H]2[C@@H](COC[C@H](O)CN2C(=O)Nc2ccc(Cl)c(Cl)c2)O1)NCc1ccc(Cl)c(Cl)c1,inactive
7,COc1ccc2c3c(n(c2c1)C)[C@H](CO)N(C[C@]13CCN(CC1)S(=O)(=O)C)C(=O)CN(C)C,inactive
8,C[C@@H]1O[C@@H](OC[C@H]2O[C@@H](Oc3cc(O)c4c(c3)O[C@@H](c3ccc(O)cc3)CC4=O)[C@H](O)[C@@H](O)[C@@H]2O)[C@H](O)[C@H](O)[C@H]1O,inactive
9,CC(C)NC(=O)Cn1ccc([N+](=O)[O-])n1,inactive
10,C[C@H](CO)N1C[C@H](C)[C@H](CN(C)C(=O)Nc2ccc(C(F)(F)F)cc2)Oc2ncc(C3=CCCC3)cc2C1=O,inactive
11,C[C@@H]1CN([C@H](C)CO)S(=O)(=O)c2ccc(C#Cc3ccncc3)cc2O[C@@H]1CN(C)C(=O)C1CCCCC1,active
12,Cc1noc(C)c1NC(=O)N[C@@H]1CC[C@@H](CC(=O)NCCCN(C)C)O[C@@H]1CO,inactive
13,Cc1ccc(S(=O)(=O)N(C)C[C@@H]2Oc3ccc(NC(=O)Cn4cnnn4)cc3C(=O)N([C@H](C)CO)C[C@@H]2C)cc1,inactive
14,Oc1cccc(O)c1,inactive
15,COc1ccc(S(=O)(=O)N(C)C[C@@H]2Oc3ccc(NC(=O)Cn4cnnn4)cc3C(=O)N([C@H](C)CO)C[C@H]2C)cc1,inactive
16,C[C@H](CO)N1C[C@H](C)[C@H](CN(C)S(=O)(=O)c2ccc(Cl)cc2)OCCCC[C@H](C)Oc2ccc(NS(=O)(=O)c3cccs3)cc2C1=O,inactive
17,C[C@@H]1CN([C@H](C)CO)C(=O)c2cc(NS(=O)(=O)c3ccc(F)cc3)ccc2O[C@@H](C)CCCCO[C@H]1CN(C)Cc1ccc(Cl)c(Cl)c1,inactive
18,C[C@H](CO)N1C[C@H](C)[C@@H](CN(C)C(=O)c2ccccn2)Oc2cc(C#Cc3ccccc3)ccc2S1(=O)=O,inactive
19,COc1ccc(NC(=O)Nc2ccc3c(c2)C(=O)N([C@H](C)CO)C[C@H](C)[C@H](CN(C)S(=O)(=O)c2ccc(OC)cc2)OCCCC[C@@H](C)O3)cc1,inactive
20,O=C(C[C@@H]1CC[C@@H]2[C@H](COC[C@H](O)CN2C(=O)Nc2ccc(Cl)cc2)O1)NCCc1ccncc1,inactive

row,Structure (SMILES),cytotoxicity call
1,COc1ccc(C#Cc2ccc3c(c2)O[C@H](CN(C)C(=O)c2ccccn2)[C@@H](C)CN([C@@H](C)CO)S3(=O)=O)cc1,inactive
2,O=C(/C=N/O)NCc1ccccn1,active
3,CC(C)CC#Cc1cnc2c(c1)C(=O)N([C@H](C)CO)C[C@@H](C)[C@@H](CN(C)S(=O)(=O)c1ccccc1)O2,inactive
4,Cc1ccc(S(=O)(=O)N(C)C[C@H]2OCCCC[C@H](C)Oc3ccc(NS(C)(=O)=O)cc3C(=O)N([C@H](C)CO)C[C@H]2C)cc1,inactive
5,CC(=O)N(O)CCCCCNC(=O)CCC(=O)N(O)CCCCCNC(=O)CCC(=O)N(O)CCCCCN,active
6,Cc1cc(C)c2ccc(Cl)nc2n1,inactive
7,Cc1noc(C)c1NC(=O)N(C)C[C@H]1Oc2c(NS(C)(=O)=O)cccc2C(=O)N([C@@H](C)CO)C[C@H]1C,inactive
8,COc1ccc(NC(=O)N(C)C[C@H]2OCCCC[C@H](C)Oc3ccc(NS(=O)(=O)c4ccc(OC)cc4)cc3C(=O)N([C@@H](C)CO)C[C@H]2C)cc1,inactive
9,Cc1noc(C)c1S(=O)(=O)N(C)C[C@H]1Oc2ccc(NC(=O)c3ccncc3)cc2CC(=O)N([C@H](C)CO)C[C@@H]1C,inactive
10,CCOC(=O)c1c[nH][nH]c1=O,inactive
11,COCC(=O)N[C@H]1C=C[C@@H](CC(=O)N2CCCCC2)O[C@@H]1CO,inactive
12,C[C@H](CO)N1C[C@H](C)[C@H](CN(C)S(=O)(=O)c2cn(C)cn2)Oc2ncc(-c3ccccc3)cc2C1=O,inactive
13,C[C@H](CO)N1C[C@H](C)[C@@H](CN(C)Cc2ccc(Cl)c(Cl)c2)OCCCC[C@H](C)Oc2ccc(NC(=O)c3ccccc3)cc2C1=O,inactive
14,CN1CCN(C(=O)C[C@H]2CC[C@H]3[C@@H](COc4ccc(NC(=O)c5cccs5)cc4C(=O)N3C)O2)CC1,inactive
15,C=CCC[C@@H](Cc1ccc(F)cc1)C(=O)OC[C@H](Cc1c[nH]c2ccccc12)NC(=O)[C@@H](CC=C)CC(=O)N[C@H](CO)Cc1ccccc1,inactive
16,COc1ccc(S(=O)(=O)Nc2ccc3c(c2)C(=O)N([C@@H](C)CO)C[C@H](C)[C@H](CN(C)S(=O)(=O)c2ccc(Cl)cc2)OCCCC[C@@H](C)O3)cc1,active
17,C[C@@H]1CCCCO[C@@H](CN(C)C(=O)Nc2cccc3ccccc23)[C@H](C)CN([C@H](C)CO)C(=O)c2cc(NS(=O)(=O)c3ccc(F)cc3)ccc2O1,active
18,C[C@@H]1CCCCO[C@H](CN(C)C(=O)C2CCCCC2)[C@@H](C)CN([C@@H](C)CO)C(=O)c2cc(NC(=O)NC3CCCCC3)ccc2O1,inactive
19,C[C@H](CO)N1C[C@H](C)[C@@H](CN(C)Cc2ccncc2)Oc2ccc(NC(=O)Nc3cccc4ccccc34)cc2CC1=O,active
20,CC(=O)Nc1ccc(CC(=O)O)cc1,inactive

row,Structure (SMILES),cytotoxicity call
1,O=C(Nc1nccs1)[C@H]1[C@H](CO)[C@H]2Cn3c(cccc3=O)[C@@H]1N2C(=O)C1CC1,inactive
2,COc1ccc(NC(=O)Nc2cccc3c2O[C@@H](CN(C)Cc2ccc(-c4ccccc4)cc2)[C@H](C)CN([C@H](C)CO)C3=O)cc1,active
3,CCNc1nc(NCC)nc(C(=O)OCCO)n1,active
4,C[C@H]1CCCCO[C@H](CN(C)C(=O)C2CCCCC2)[C@@H](C)CN([C@@H](C)CO)C(=O)c2cc(NC(=O)Nc3ccc4c(c3)OCO4)ccc2O1,inactive
5,COc1cccc(C#Cc2ccc3c(c2)O[C@H](CN(C)C(=O)c2ccccn2)[C@@H](C)CN([C@H](C)CO)S3(=O)=O)c1,inactive
6,COc1ccc(S(=O)(=O)Nc2ccc3c(c2)C(=O)N([C@H](C)CO)C[C@H](C)[C@@H](CN(C)Cc2ccc(Cl)c(Cl)c2)OCCCC[C@H](C)O3)cc1,active
7,Cc1nn(C)cc1NC(=O)C[C@H]1CC[C@H]2[C@@H](COc3ccc(NC(=O)C4CCOCC4)cc3C(=O)N2C)O1,inactive
8,C[C@H]1CN([C@@H](C)CO)C(=O)c2c(c3ccccc3n2C)-c2ccccc2CO[C@@H]1CN(C)Cc1cccc(C(=O)O)c1,inactive
9,C[C@H](CO)N1C[C@H](C)[C@@H](CN(C)Cc2ccc(-c3ccccc3)cc2)Oc2ccc(NC(=O)CCC(F)(F)F)cc2C1=O,inactive
10,C[C@@H]1CCCCO[C@H](CN(C)Cc2ccc3c(c2)OCO3)[C@@H](C)CN([C@H](C)CO)C(=O)c2cc(NC(=O)c3ccccc3)ccc2O1,inactive
11,C[C@H](CO)N1C[C@H](C)[C@H](CN(C)S(=O)(=O)c2cn(C)cn2)Oc2cc(C#Cc3ccccc3)ccc2S1(=O)=O,inactive
12,C[C@@H]1CN([C@@H](C)CO)S(=O)(=O)c2ccc(Br)cc2O[C@@H]1CN(C)CC1CCOCC1,inactive
13,C[C@@H]1CN([C@H](C)CO)C(=O)c2cc(NS(=O)(=O)c3ccc(F)cc3)ccc2O[C@H]1CN(C)S(=O)(=O)c1cn(C)cn1,active
14,C[C@@H]1CN([C@@H](C)CO)C(=O)c2cc(NC(=O)c3ccncc3)ccc2O[C@@H](C)CCCCO[C@H]1CN(C)C(=O)C1CCCCC1,inactive
15,C[C@@H]1CN([C@H](C)CO)C(=O)c2cccc(NS(C)(=O)=O)c2O[C@@H]1CN(C)Cc1ccc(C(=O)Nc2ccccc2N)cc1,inactive
16,CCCC/C=C/[C@H]([C@@H](O)Cc1ccccc1)N(CC#Cc1ccccc1)Cc1ccccc1Br,inactive
17,CCCC#Cc1ccc2c(c1)O[C@H](CN(C)S(=O)(=O)c1cccc(OC)c1)[C@H](C)CN([C@H](C)CO)S2(=O)=O,inactive
18,c1cn(-c2ccc(-n3ccnc3)nn2)cn1,inactive
19,CN[C@H]1CCS(=O)(=O)C1,inactive
